Data from PubChem BioAssay (NCATS).
Inconclusive results are not listed. Calls of active or inactive are those of the source. Calls follow the shape of the dose curve; as a rule, active = well fitted curve in the direction sought with a large enough effect; inconclusive = small, poorly fitted or top-dose-only effect, or another doubt; inactive = no such curve, though single readings can be large; an effect the other way counts as inactive or inconclusive. Where a SMILES comes first, the peptide text is derived from it. [ ]: non-standard residue; d: D form.

Columns and labels:
[1] = target: Glutathione peroxidase 1 (Homo sapiens) (UniProt P07203); assay: Primary qHTS Assay for Inhibitors of Recombinant Selenoprotein Glutathione Peroxidase 1 (GPX1) (AID 1845191); also: nearly all actives have a fitted effect of over 65% in size; as to activity, negative = inhibition: % is scaled to controls: 0 for no effect and ±100 for the full control effect
Procedure, shortened: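 GR-coupled assay: compounds preincubated 30 min at room temperature with GPX1, then reaction started with CHP; final 10 nM GPX1, 1 mM GSH, 0.5 mM CHP, 0.5 mM NADPH, 100 nM GR, 0.01% BSA, pH 7.5 Tris buffer. NADPH fluorescence (340/450 nm) read at 0 and 15 min.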

[2] = target: Phospholipid hydroperoxide glutathione peroxidase GPX4 (Homo sapiens) (UniProt P36969); assay: Primary qHTS Assay for Inhibitors of Recombinant Selenoprotein Glutathione Peroxidase 4 (GPX4) (AID 1845192); also: nearly all actives have a fitted effect of over 65% in size; as to activity change, negative = inhibition: series mostly up to about 50 µM; % is scaled to controls: 0 for no effect and ±100 for the full control effect
Procedure, shortened: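 GR-coupled assay: recombinant GPX4 preincubated 30 min with compound at room temperature; final 200 nM GPX4, 1 mM GSH, 0.5 mM cumene hydroperoxide, 0.5 mM NADPH, 100 nM GR, 0.01% BSA, pH 7.5 Tris. NADPH fluorescence (340/450 nm) read at 0 and 15 min.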

[3] = target: Luciferin 4-monooxygenase (Photinus pyralis) (UniProt P08659); assay: Primary firefly luciferase (FLuc) qHTS assay for identification of artifact compounds. (AID 1845220); also: nearly all actives have a fitted effect of over 60% in size;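 as to activity change, negative = inhibition: series mostly up to about 54 µM; plate controls were DMSO vehicle for no effect and no enzyme for full effect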
Procedure, shortened: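 Titrated compounds were incubated 15 min at RT, protected from light, with luciferin and ATP at 10 uM; reaction started with 10 nM FLuc, luminescence imaged at 5 min, and concentration-response fitted by Hill equation.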

[4] = Primary fluorescence-based thiol-reactive (MSTI) qHTS assay for identification of artifact compounds. (AID 1845221); also: nearly all actives have a fitted effect of over 65% in size; also: potency is read from the fitted curve at half-maximal effect;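 as to activity change, negative = thiol reactive: series mostly up to about 54 µM; thiol-reactive compounds lower the probe fluorescence signal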
Procedure, shortened: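 Reactivity toward the thiol probe MSTI (4 uM) is scored by fluorescence at Ex/Em 525/598 nm after 1 h at room temperature. Acetyl-MSTI and MSTI define the activity scale.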

[5] = test system: Nanoluciferase (engineered Oplophorus gracilirostris luciferase); assay: Primary Nanoluciferase (NLuc) qHTS assay for identification of artifact compounds. (AID 1845222);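 also: NLuc secreted into diluted conditioned medium of S16 cells; series mostly up to about 54 µM; 0% = DMSO and -100% = no enzyme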
Procedure, shortened: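 qHTS format, against NLuc in S16 cell-conditioned medium. Nano-Glo substrate 1:100 was added after 15 min at room temperature. Luminescence was taken after a further 5 min.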

[6] = Primary redox qHTS assay for identification of artifact compounds. (AID 1845223); also: potency is read from the fitted curve at half-maximal effect;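 as to redox activity (% of DA3003): 0% = DMSO and 100% = reference compound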
Procedure, shortened: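 Amplex Red (25 uM) and HRP (250 mU/mL) in HBSS, with compounds for 15 min, then 250 uM DTT for 30 min, room temperature, dark. Fluorescence 525/598 nm read; normalized to DMSO and 10 uM DA3003; Hill fit.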

Chain of Phospholipid hydroperoxide glutathione peroxidase GPX4 (Homo sapiens) (P36969 whole entry, looked up): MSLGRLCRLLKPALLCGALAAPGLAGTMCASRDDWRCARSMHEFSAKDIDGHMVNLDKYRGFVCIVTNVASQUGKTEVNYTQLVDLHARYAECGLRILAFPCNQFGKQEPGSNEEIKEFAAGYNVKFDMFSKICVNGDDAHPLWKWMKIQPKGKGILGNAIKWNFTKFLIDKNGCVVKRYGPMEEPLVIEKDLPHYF
Chain of Glutathione peroxidase 1 (Homo sapiens) (P07203 whole entry, looked up): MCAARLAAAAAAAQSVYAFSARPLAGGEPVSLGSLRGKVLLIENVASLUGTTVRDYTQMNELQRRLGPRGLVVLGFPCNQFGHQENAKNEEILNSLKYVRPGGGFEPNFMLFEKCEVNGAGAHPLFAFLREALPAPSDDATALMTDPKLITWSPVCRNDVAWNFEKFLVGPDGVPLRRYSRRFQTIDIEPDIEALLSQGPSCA

CC1(CO)CC[C@]2(C(=O)O[C@@H]3O[C@H](CO)[C@@H](O)[C@H](O)[C@H]3O)CC[C@]3(C)C(=CCC4[C@@]5(C)C[C@H](O)[C@H](O[C@@H]6OC[C@@H](O)[C@H](O)[C@H]6O)[C@@](C)(CO)C5CC[C@]43C)C2C1 (stereo partly specified)
inactive: Potency [1] | Potency [2] | activity change, negative = inhibition [3] 4.3% [at 11.6 µM] | activity change, negative = thiol reactive [4] 76.2% [at 11.5 µM] | activity, negative = inhibition [5] 0% [at 11.6 µM] | redox activity (% of DA3003) [6] 6.69% [at 11.5 µM]

CN1CC[C@@H](NC(=O)Nc2ccc(C#N)cc2)C[C@@H]1c1nc2ccccc2[nH]1
inactive: Potency [1] | Potency [2] | Potency [3] | Potency [4] | Potency [5] | Potency [6]

CC(=O)N[C@H](Cc1ccc(O)cc1)C(=O)N[C@H](CCCN=C(N)N)C(=O)N[C@H](Cc1ccccc1)C(N)=O (Ac-[dY]-[dR]-[dF]-NH2)
inactive: Potency [1] | Potency [2] | Potency [3] | Potency [4] | Potency [5] | Potency [6]

CC(=O)OC[C@@]12[C@H](O)C[C@]3(C)C(=CCC4[C@@]5(C)CC[C@H](O[C@@H]6O[C@H](C(=O)O)[C@@H](O[C@@H]7O[C@H](CO)[C@@H](O)[C@H](O)[C@H]7O)[C@H](O)[C@H]6O[C@@H]6O[C@H](CO)[C@@H](O)[C@H](O)[C@H]6O)[C@](C)(CO)C5CC[C@]43C)[C@@H]1CC(C)(C)[C@@H](OC(C)=O)[C@@H]2O (stereo partly specified)
inactive: Potency [1] | Potency [2] | outcome [3] inactive [at 11.6 µM] | activity change, negative = thiol reactive [4] 182% [at 11.5 µM] | activity, negative = inhibition [5] 3.06% [at 11.6 µM] | redox activity (% of DA3003) [6] 7.21% [at 11.5 µM]

Cc1[nH]cnc1C1CCN(c2nc3cccc4c3n2CCC4=O)CC1
inactive: Potency [1] | Potency [2] | Potency [3] | Potency [4] | Potency [5] | Potency [6]

CCNC(=O)[C@H]1O[C@H](n2cnc3c(NCC(c4ccccc4)c4ccccc4)nc(C(=O)NCCNC(=O)NC4CCN(c5ccccn5)CC4)nc32)[C@H](O)[C@@H]1O
inactive: Potency [1] | Potency [2] | Potency [3] | Potency [4] | Potency [5] | Potency [6]

NC(Cc1c[nH]c2ccccc12)C(=O)NC(CCC(=O)O)C(=O)O (stereo unspecified)
inactive: Potency [1] | Potency [2] | Potency [3] | Potency [4] | Potency [5] | Potency [6]

COc1ccc(/C=C/C(=O)O[C@H]2[C@@H]3C=CO[C@@H](O[C@@H]4O[C@H](CO)[C@@H](O)[C@H](O)[C@H]4O)[C@@H]3[C@@]3(CO)O[C@@H]23)cc1O
inactive: Potency [1] | Potency [2] | Potency [3] | Potency [5] | Potency [6]
active: Potency [4] 11.6 µM

O=C(Nc1cccnn1)N1CCC(=Cc2cccc(Oc3ccc(C(F)(F)F)cn3)c2)CC1
inactive: Potency [1] | Potency [2] | Potency [3] | Potency [4] | Potency [5] | Potency [6]

COCCCNCC1COc2ccccc2O1 (stereo unspecified)
inactive: Potency [1] | Potency [2] | Potency [3] | Potency [4] | Potency [5] | Potency [6]

O=C(/C=C/c1ccc(O)cc1)OC[C@H]1O[C@@H](OC(=O)/C=C/c2ccccc2)[C@H](O)[C@@H](O)[C@@H]1O
inactive: Potency [1] | Potency [2] | Potency [3] | Potency [5] | Potency [6]
active: Potency [4] 11.6 µM

COc1cc(/C=C/C(=O)OC2CC(OC(C)=O)C(OC(C)=O)C3C2CCC2C(=O)OC(c4ccoc4)CC23C)ccc1O[C@@H]1O[C@H](CO)[C@@H](O)[C@H](O)[C@H]1O (stereo partly specified)
inactive: Potency [1] | Potency [2] | Potency [3] | Potency [4] | Potency [5] | Potency [6]

C=C1CC[C@H]2[C@@H](/C=C(\C)C(=O)[C@@]3(OC(C)=O)C[C@H](C)[C@H](OC(C)=O)[C@@H]3[C@H]1OC(C)=O)C2(C)C
inactive: Potency [1] | Potency [2] | Potency [3] | Potency [4] | Potency [5] | Potency [6]

COCC(=O)N1CCc2cc(-c3csc(NC(=O)c4cc(OC)cc(OC)c4)n3)ccc21
inactive: Potency [1] | Potency [2] | Potency [3] | Potency [4] | Potency [5] | Potency [6]

CC1OC(OC2C(CO)OC(OCC3OC(OC(=O)C45CCC(C)(C)CC4C4=CCC6C7(C)CCC(OC8OC(C(=O)O)C(O)C(OC9OC(CO)C(O)C(O)C9O)C8O)C(C)(C)C7CCC6(C)C4(C)CC5)C(O)C(O)C3O)C(O)C2O)C(O)C(O)C1O (stereo unspecified)
inactive: activity, negative = inhibition [1] -12.7% [at 9.52 µM] | activity change, negative = inhibition [2] -11.9% [at 9.73 µM] | activity change, negative = inhibition [3] -1.13% [at 11.6 µM] | activity change, negative = thiol reactive [4] 336% [at 11.5 µM] | activity, negative = inhibition [5] 0% [at 11.6 µM] | redox activity (% of DA3003) [6] 7.33% [at 11.5 µM]

C[C@@H]1CC[C@]2(C)C(C[C@@H](O)[C@H](O)[C@]23CO3)[C@@]1(C)CCc1ccoc1 (stereo partly specified)
inactive: Potency [1] | Potency [2] | Potency [3] | Potency [4] | Potency [5] | Potency [6]

CC1(C)CC[C@]2(C(=O)O[C@@H]3O[C@H](CO)[C@@H](O)[C@H](O)[C@H]3O)CC[C@]3(C)C(=CCC4[C@@]5(C)C[C@@H](O)[C@H](O)C(CO)(CO)C5CC[C@]43C)C2[C@@H]1O (stereo partly specified)
inactive: Potency [1] | Potency [2] | Potency [3] | Potency [4] | Potency [5] | Potency [6]

C[C@@H]1C[C@H]2[C@@H]3CCC4=CC(=O)C=C[C@]4(C)[C@@]3(F)[C@@H](O)C[C@]2(C)[C@@]1(O)C(=O)COP(=O)(O)O
inactive: Potency [1] | Potency [2] | Potency [3] | Potency [4] | Potency [5] | Potency [6]

CNC(=O)c1ccc(Nc2ncc(C(F)(F)F)c(NCc3nccnc3N(C)S(C)(=O)=O)n2)cc1
inactive: Potency [1] | Potency [2] | Potency [3] | Potency [4] | Potency [5] | Potency [6]

C=C[C@H]1[C@H](O[C@@H]2O[C@H](CO[C@@H]3OC[C@](O)(CO)[C@H]3O)[C@@H](O)[C@H](O)[C@H]2O)OC=C2C(=O)OCC[C@H]21
inactive: Potency [1] | Potency [2] | Potency [3] | Potency [4] | Potency [5]
active: Potency [6] 3.27 µM

CC(C)(O)C1CC=C(C(=O)OCC2OC(Oc3c(O)cc(C(=O)O)cc3O)C(O)C(O)C2O)CC1 (stereo unspecified)
active: Potency [4] 0.822 µM
inactive: Potency [1] | Potency [2] | Potency [3] | Potency [5] | Potency [6]
